According to the supplement of paper PMC12645437, “Orthogonal IMiD-Degron Pairs Induce Selective Protein Degradation in Cells” (ACS Chemical Biology, 2025):
In all, about 8,300 sequences were measured (“log2 fold change of degron read counts, EGFP-low vs EGFP+ sorted cells (limma voom), compound-induced degradation”: median about -1.1, highest 2% from about 3.2 on). This excerpt belongs to a sample that is enriched for the highest values.

T1: CRBN, Q96SW2
T1 chain: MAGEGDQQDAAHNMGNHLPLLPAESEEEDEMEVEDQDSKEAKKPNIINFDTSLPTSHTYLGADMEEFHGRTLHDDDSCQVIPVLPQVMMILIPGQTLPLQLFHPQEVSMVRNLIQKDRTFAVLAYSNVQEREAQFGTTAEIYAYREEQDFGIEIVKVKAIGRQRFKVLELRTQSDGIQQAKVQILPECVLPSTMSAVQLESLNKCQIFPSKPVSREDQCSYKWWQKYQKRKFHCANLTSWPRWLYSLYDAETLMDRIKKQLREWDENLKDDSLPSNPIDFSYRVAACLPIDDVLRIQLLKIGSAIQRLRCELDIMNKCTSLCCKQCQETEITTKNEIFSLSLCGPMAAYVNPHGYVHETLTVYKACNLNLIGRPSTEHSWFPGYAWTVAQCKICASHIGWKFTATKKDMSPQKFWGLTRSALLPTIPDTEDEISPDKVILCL

B1: 46F_47K_49D_50V_52G_53A_54D_55F_67L_, Q9UKT9 (peptide)
chain: FKCDVCGADFTQKGNLLRHIKL
B2: 46F_47F_49E_50I_52G_53R_54Y_55F_67L_, Q9UKT9 (peptide)
chain: FFCEICGRYFTQKGNLLRHIKL
B3: 46F_47K_49N_50Q_52G_53R_54G_55F_67L_, Q9UKT9 (peptide)
chain: FKCNQCGRGFTQKGNLLRHIKL
B4: 46F_47S_49D_50Q_52G_53A_54A_55F_67L_, Q9UKT9 (peptide)
chain: FSCDQCGAAFTQKGNLLRHIKL
B5: 46F_47S_49D_50I_52G_53A_54Q_55F_67L_, Q9UKT9 (peptide)
chain: FSCDICGAQFTQKGNLLRHIKL
B6: 46L_47T_49P_50I_52G_53F_54N_55C_67L_, Q9UKT9 (peptide)
chain: LTCPICGFNCTQKGNLLRHIKL
B7: 46F_47S_49E_50I_52G_53H_54Y_55F_67L_, Q9UKT9 (peptide)
chain: FSCEICGHYFTQKGNLLRHIKL
B8: 46F_47L_49E_50I_52G_53H_54L_55F_67L_, Q9UKT9 (peptide)
chain: FLCEICGHLFTQKGNLLRHIKL
B9: 46F_47M_49E_50I_52G_53R_54D_55F_67L_, Q9UKT9 (peptide)
chain: FMCEICGRDFTQKGNLLRHIKL
B10: 46F_47W_49N_50V_52G_53A_54N_55F_67L_, Q9UKT9 (peptide)
chain: FWCNVCGANFTQKGNLLRHIKL
B11: 46F_47R_49P_50V_52G_53A_54N_55F_67L_, Q9UKT9 (peptide)
chain: FRCPVCGANFTQKGNLLRHIKL
B12: 46F_47E_49N_50V_52G_53A_54N_55F_67L_, Q9UKT9 (peptide)
chain: FECNVCGANFTQKGNLLRHIKL
B13: 46F_47F_49P_50V_52G_53A_54N_55F_67L_, Q9UKT9 (peptide)
chain: FFCPVCGANFTQKGNLLRHIKL
B14: 46F_47W_49D_50V_52G_53A_54N_55F_67L_, Q9UKT9 (peptide)
chain: FWCDVCGANFTQKGNLLRHIKL
B15: 46F_47Y_49N_50V_52G_53A_54N_55F_67L_, Q9UKT9 (peptide)
chain: FYCNVCGANFTQKGNLLRHIKL
B16: 46F_47I_49P_50V_52G_53A_54N_55F_67L_, Q9UKT9 (peptide)
chain: FICPVCGANFTQKGNLLRHIKL
B17: 46F_47V_49D_50V_52G_53A_54N_55F_67L_, Q9UKT9 (peptide)
chain: FVCDVCGANFTQKGNLLRHIKL

Biological target: T1, CRBN, Q96SW2
Assay: log2 fold change of degron read counts, EGFP-low vs EGFP+ sorted cells (limma voom), compound-induced degradation; higher = more compound-induced degradation of the degron-EGFP fusion; degrons are variants of IKZF1/3 zinc finger 2; compound dose not given here
Conditions: Jurkat, 18 h
[1] = compound: compound 19 (5-tert-butyl-thalidomide)
[2] = compound: compound 22 (5-morpholino-thalidomide)
[3] = compound: compound 33 (diphenyl IMiD analogue)
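Also: pooled lentiviral library of zinc finger degron-EGFP fusions in mCherry-positive Jurkat cells, FACS-sorted after compound exposure, with degron abundance counted by next-generation sequencing.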

| Sequence | log2 fold change of degron read counts [1] | log2 fold change of degron read counts [2] | log2 fold change of degron read counts [3] | log2 fold change of degron read counts (compound: thalidomide) |
| --- | --- | --- | --- | --- |
| B1 | -2.97 | -3.35 | -3.54 | -2.81 |
| B2 | 0.941 | 0.578 | -0.864 | -0.888 |
| B3 | -2.31 | -2.82 | -2.99 | -2.64 |
| B4 | -0.624 | -1.35 | 0.123 | -2.08 |
| B5 | 1.74 | 1.52 | 0.198 | 0.0774 |
| B6 | -0.006 | 2.04 | 2.24 | 2.86 |
| B7 | -2.13 | -2.82 | -2.44 | -2.99 |
| B8 | -3.49 | -2.55 | -2.84 | -2.4 |
| B9 | -4.1 | -3.78 | -2.1 | -2.87 |
| B10 | 1.2 | 3.53 | 1.36 | -0.0957 |
| B11 | -0.729 | -0.0361 | 1.6 | 1.18 |
| B12 | -2.58 | -1.81 | 0.845 | 0.642 |
| B13 | 2.53 | 3.51 | 1.89 | 1.22 |
| B14 | 1.91 | 3.89 | 0.9 | -0.759 |
| B15 | 0.97 | 2.35 | 0.921 | -0.663 |
| B16 | -1.07 | 2.83 | 1.95 | 2.35 |
| B17 | -1.78 | 0.744 | 0.282 | 0.237 |
